# In the supplement of paper PMC9023506:
# Counter-ions that a name gives are not always drawn.
# Experiments:
# Settings in all cases: 10 µM; exposure time: 3 h pre-incubation + 3 h imaging
# [1] = tested on: Danio rerio larvae (5 dpf); assay: habituation to 1-s acoustic pulses, difference vs DMSO (percentage points (treated minus DMSO)); higher = more of the behaviour than the DMSO vehicle control
# Procedure, shortened: (§1)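 5-dpf wild-type zebrafish larvae in 96-well ProxiPlates were exposed to library drugs at 10 µM (diluted 1000× from DMSO stocks into egg water). There were 48 larvae per drug, exposed 3 h before and 3 h during imaging at 28.5 °C. Images taken every 6 s covered a 3-h program of rest, moving coloured lines and acoustic pulses, and an ImageJ macro scored movement and upper-half location. Each behaviour score is the treated-group mean minus the DMSO vehicle mean, in percentage points.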
# [2] = tested on: Danio rerio larvae (5 dpf); assay: optomotor response to red moving lines, difference vs DMSO (percentage points (treated minus DMSO)); higher = more of the behaviour than the DMSO vehicle control
# Procedure, shortened: as §1
# [3] = tested on: Danio rerio larvae (5 dpf); assay: activity during first hour (no stimuli), difference vs DMSO (percentage points (treated minus DMSO)); higher = more of the behaviour than the DMSO vehicle control
# Procedure, shortened: as §1
# [4] = tested on: Danio rerio larvae (5 dpf); assay: startle response to 20-s acoustic pulses, difference vs DMSO (percentage points (treated minus DMSO)); higher = more of the behaviour than the DMSO vehicle control
# Procedure, shortened: as §1
# [5] = tested on: Danio rerio larvae (5 dpf); assay: optomotor response to fast red moving lines, difference vs DMSO (percentage points (treated minus DMSO)); higher = more of the behaviour than the DMSO vehicle control
# Procedure, shortened: as §1
# [6] = tested on: Danio rerio larvae (5 dpf); assay: excitability to 1-s acoustic pulses, difference vs DMSO (percentage points (treated minus DMSO)); higher = more of the behaviour than the DMSO vehicle control
# Procedure, shortened: as §1
# [7] = tested on: Danio rerio larvae (5 dpf); assay: optomotor response to blue moving lines, difference vs DMSO (percentage points (treated minus DMSO)); higher = more of the behaviour than the DMSO vehicle control
# Procedure, shortened: as §1
# [8] = tested on: Danio rerio larvae (5 dpf); assay: optomotor response to green moving lines, difference vs DMSO (percentage points (treated minus DMSO)); higher = more of the behaviour than the DMSO vehicle control
# Procedure, shortened: as §1
# [9] = tested on: Danio rerio larvae (5 dpf); assay: activity during period 15 (no stimuli), difference vs DMSO (percentage points (treated minus DMSO)); higher = more of the behaviour than the DMSO vehicle control
# Procedure, shortened: as §1
structure (smiles),measurement,setting,value
N#Cc1ccc2[nH]cc(CCCCN3CCN(c4ccc5oc(C(N)=O)cc5c4)CC3)c2c1 [Vilazodone hydrochloride],habituation to 1-s acoustic pulses,[1],-3.73
same,optomotor response to red moving lines,[2],12.8
same,activity during first hour,[3],-24.1
same,startle response to 20-s acoustic pulses,[4],-6.5
same,optomotor response,[5],-38.2
O=C(O)C[C@H](O)C[C@H](O)/C=C/c1c(C2CC2)nc2ccccc2c1-c1ccc(F)cc1 [Pitavastatin calcium],excitability to 1-s acoustic pulses,[6],0.628
same,activity during first hour,[3],-0.557
same,optomotor response to blue moving lines,[7],11
same,optomotor response to green moving lines,[8],11
Nc1ncn([C@H]2C[C@H](O)[C@@H](CO)O2)c(=O)n1 [Decitabine],activity during first hour,[3],0.325
same,optomotor response to blue moving lines,[7],-0.954
CC(C)c1nc(N(C)S(C)(=O)=O)nc(-c2ccc(F)cc2)c1/C=C/[C@@H](O)C[C@@H](O)CC(=O)O [Rosuvastatin calcium],habituation to 1-s acoustic pulses,[1],0.315
same,optomotor response to red moving lines,[2],7.07
same,activity during first hour,[3],3.37
same,optomotor response to green moving lines,[8],2.28
same,optomotor response,[5],11.1
O=c1[nH]c(=O)n([C@H]2C[C@H](O)[C@@H](CO)O2)cc1C(F)(F)F [Trifluorothymidine],optomotor response to red moving lines,[2],9.66
same,activity during first hour,[3],1.96
same,optomotor response to green moving lines,[8],6.4
same,optomotor response,[5],-0.769
COc1cc2ncnc(Nc3ccc(F)c(Cl)c3)c2cc1OCCCN1CCOCC1 [Iressa],activity during period 15,[9],-0.986
same,activity during first hour,[3],-5.98
same,optomotor response to blue moving lines,[7],5.63
same,startle response to 20-s acoustic pulses,[4],-2.19
same,optomotor response,[5],8.7
CCOC(=O)c1ncn2c1CN(C)C(=O)c1cc(F)ccc1-2 [Flumazenil],optomotor response to red moving lines,[2],-7.04
same,activity during first hour,[3],2.88
same,optomotor response to blue moving lines,[7],11.4
C=CC(=O)N1CCC[C@@H](n2nc(-c3ccc(Oc4ccccc4)cc3)c3c(N)ncnc32)C1 [Ibrutinib],optomotor response to red moving lines,[2],-1.62
same,activity during first hour,[3],-6.62
same,optomotor response,[5],-0.957
OCCN(CCO)c1nc(N2CCCCC2)c2nc(N(CCO)CCO)nc(N3CCCCC3)c2n1 [Dipyridamole],habituation to 1-s acoustic pulses,[1],0.822
same,activity during first hour,[3],-0.789
same,optomotor response to blue moving lines,[7],-5.39
same,optomotor response to green moving lines,[8],5.01
same,startle response to 20-s acoustic pulses,[4],6.96
Cc1cccc(C)c1OCC(C)N (centres undefined) [Mexiletine hydrochloride],activity during first hour,[3],4.51
Nc1nc2c(ncn2COCCO)c(=O)[nH]1 [Acyclovir],excitability to 1-s acoustic pulses,[6],0.524
same,activity during first hour,[3],-2
same,startle response to 20-s acoustic pulses,[4],0.665
same,optomotor response,[5],4.83
CN(C)C(=N)NC(=N)N [Metformin hydrochloride],excitability to 1-s acoustic pulses,[6],4.58
same,activity during period 15,[9],-4.35
same,activity during first hour,[3],-6.37
CCOC(=O)C1=C(C)NC(C)=C(C(=O)OC)C1c1cccc(Cl)c1Cl (centres undefined) [Felodipine],activity during period 15,[9],-11.6
same,activity during first hour,[3],-12.9
Cc1nnc(C(C)C)n1C1C[C@H]2CC[C@@H](C1)N2CC[C@H](NC(=O)C1CCC(F)(F)CC1)c1ccccc1 (stereo in doubt) [Maraviroc],habituation to 1-s acoustic pulses,[1],2.48
same,activity during period 15,[9],-3.11
same,activity during first hour,[3],-3.61
same,optomotor response to green moving lines,[8],3.11
same,startle response to 20-s acoustic pulses,[4],-4.61
COc1cccc2c1C(=O)c1c(O)c3c(c(O)c1C2=O)C[C@@](O)(C(=O)CO)C[C@@H]3O[C@H]1C[C@H](N)[C@H](O)[C@H](C)O1 [Doxorubicin hydrochloride],optomotor response to red moving lines,[2],-1.73
same,activity during period 15,[9],-10.6
same,optomotor response to blue moving lines,[7],3.86
same,optomotor response to green moving lines,[8],-8.47
CC[C@H]1OC(=O)[C@H](C)[C@@H](O[C@H]2C[C@@](C)(OC)[C@@H](O)[C@H](C)O2)[C@H](C)[C@@H](O[C@@H]2O[C@H](C)C[C@H](N(C)C)[C@H]2O)[C@](C)(O)C[C@@H](C)CN(C)[C@H](C)[C@@H](O)[C@]1(C)O [Azithromycin],activity during first hour,[3],-12.2
same,optomotor response to green moving lines,[8],-4.27
same,optomotor response,[5],-9.96
CCCCNc1cc(C(=O)O)cc(S(N)(=O)=O)c1Oc1ccccc1 [Bumetanide],optomotor response to red moving lines,[2],19.3
OC(c1cc(C(F)(F)F)nc2c(C(F)(F)F)cccc12)C1CCCCN1 (centres undefined) [Mefloquine hydrochloride],excitability to 1-s acoustic pulses,[6],14
same,activity during first hour,[3],-1.64
same,optomotor response to blue moving lines,[7],10.8
CCCCC1=NC2(CCCC2)C(=O)N1Cc1ccc(-c2ccccc2-c2nnn[nH]2)cc1 [Irbesartan],optomotor response to red moving lines,[2],-7.57
same,activity during period 15,[9],5.68
same,optomotor response to blue moving lines,[7],-14
Cc1ccc(NC(=O)c2ccc(CN3CCN(C)CC3)cc2)cc1Nc1nccc(-c2cccnc2)n1 [Imatinib mesylate],habituation to 1-s acoustic pulses,[1],3.16
same,activity during first hour,[3],-12.5
same,optomotor response to blue moving lines,[7],-0.219
same,optomotor response,[5],1.11
CCCCC(=O)N(Cc1ccc(-c2ccccc2-c2nnn[nH]2)cc1)[C@H](C(=O)O)C(C)C [Valsartan],optomotor response to red moving lines,[2],7.8
Cc1nc(-c2ccc(OCC(C)C)c(C#N)c2)sc1C(=O)O [Febuxostat],excitability to 1-s acoustic pulses,[6],-0.372
same,activity during period 15,[9],10
same,activity during first hour,[3],-0.179
same,optomotor response to green moving lines,[8],-4.77
COc1cc2nc(N3CCN(C(=O)C4COc5ccccc5O4)CC3)nc(N)c2cc1OC (centres undefined) [Doxazosin mesylate],optomotor response to red moving lines,[2],-7.06
same,optomotor response to blue moving lines,[7],-6.52
same,optomotor response to green moving lines,[8],-8.3
CCCCCCCCc1ccc(CCC(N)(CO)CO)cc1,habituation to 1-s acoustic pulses,[1],3.87
same,excitability to 1-s acoustic pulses,[6],14.4
same,activity during first hour,[3],-17.7
CC1(C)O[C@@H]2[C@@H](CO[C@@]3(COS(N)(=O)=O)OC(C)(C)O[C@@H]23)O1 [Topiramate],activity during first hour,[3],10.7
same,startle response to 20-s acoustic pulses,[4],0.811
Cc1nc(Nc2ncc(C(=O)Nc3c(C)cccc3Cl)s2)cc(N2CCN(CCO)CC2)n1 [Dasatinib],optomotor response to red moving lines,[2],-9.17
same,activity during period 15,[9],-15.1
same,optomotor response to green moving lines,[8],-4.87
CC(=O)S[C@@H]1CC2=CC(=O)CC[C@]2(C)[C@H]2CC[C@@]3(C)[C@@H](CC[C@@]34CCC(=O)O4)[C@H]12 [Spironolactone],habituation to 1-s acoustic pulses,[1],-0.287
same,activity during first hour,[3],-0.165
same,optomotor response to blue moving lines,[7],1.86
NC(=O)N1c2ccccc2C=Cc2ccccc21 [Carbamazepine],optomotor response to red moving lines,[2],-0.139
same,optomotor response to blue moving lines,[7],12.9
CCCN(CCC)S(=O)(=O)c1ccc(C(=O)O)cc1 [Probenecid],optomotor response to red moving lines,[2],-2.21
same,optomotor response to green moving lines,[8],10.3
OC(CNCC(O)C1CCc2cc(F)ccc2O1)C1CCc2cc(F)ccc2O1 (centres undefined) [Nebivolol hydrochloride],habituation to 1-s acoustic pulses,[1],-9.34
same,activity during period 15,[9],14
same,activity during first hour,[3],4.97
COc1ccccc1OCC(O)CN1CCN(CC(=O)Nc2c(C)cccc2C)CC1 (centres undefined) [Ranolazine dihydrochloride],optomotor response to red moving lines,[2],9.27
same,activity during period 15,[9],3.22
same,optomotor response to green moving lines,[8],-0.274
same,optomotor response,[5],9.26
